Some test systems named below: DU-145 prostate; K-562 leukemia; MALME-3M melanoma; MDA-MB-231 breast; RXF 393 renal; SF-268 CNS; SF-295 CNS; SF-539 CNS; UACC-257 melanoma; M14 melanoma; HCT-15 colon; HT29 colon; SNB-75 CNS; SNB-19 CNS; U251 CNS; PC-3 prostate; SK-MEL-5 melanoma; UACC-62 melanoma; LOX IMVI melanoma; SK-MEL-28 melanoma.
Common to all, as to experiment: NCI-60 one-dose screen, 48 h (100 = growth as untreated, 0 = no growth, -100 = all killed)
What all share (conditions): 10 µM unless noted

Compounds without any hit were thinned out: in the full panel of roughly 83,000, 20% have a hit.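 Plates (96-well) were seeded with cells, treated with compound at one concentration, and incubated for 48 hours before percent growth was determined.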 A number with no mark means an inactive call. Activity calls are given as the source filed them. The calls were made as follows: active = growth percent below 10; inactive = the rest.

In the case of `Fc1cc(F)cc(NNC(=S)c2ccccc2)c1`, the growth in the assay on DU-145 prostate was 58%; in the assay with K-562 leukemia it was 29.4%; in the assay on MALME-3M melanoma it was 85.3%; in the assay on MDA-MB-231 breast, 66.5%; in the assay with RXF 393 renal, -11% (active); in the assay on SF-268 CNS, 55%. Moreover, the growth with SF-295 CNS was 52.5%; with SF-539 CNS, 66.6%; in the assay on UACC-257 melanoma, 73.8%; in the assay with M14 melanoma, 30.2%; in the assay with HCT-15 colon, 28.2%; in the assay with HT29 colon, 101%. In addition, the growth is 70.9% in the assay with SNB-75 CNS; 61.7% in the assay on SNB-19 CNS; 28.9% in the assay on U251 CNS; 22% in the assay with PC-3 prostate; 46.2% with SK-MEL-5 melanoma; 31.8% with UACC-62 melanoma. In addition, the growth was 44.8% in the assay with LOX IMVI melanoma and 48.9% in the assay with SK-MEL-28 melanoma.
On to `C/C(=N\NC(N)=S)c1nnn(-c2ccc([N+](=O)[O-])cc2)c1C`, for which the growth was 104% in the assay on DU-145 prostate; 119% in the assay with K-562 leukemia; 92.8% in the assay with MALME-3M melanoma; 96.2% in the assay with MDA-MB-231 breast; 66.2% in the assay on RXF 393 renal; 97% in the assay with SF-268 CNS. For the same compound, the growth in the assay with SF-295 CNS is 98.8%; with SF-539 CNS, 97.5%; in the assay on UACC-257 melanoma, 98.4%; in the assay with M14 melanoma, 99.5%; in the assay with HCT-15 colon, 86.9%; in the assay with HT29 colon it was 104%. Moreover, the growth in the assay with SNB-75 CNS was 87.3%; in the assay with SNB-19 CNS, 95.6%; in the assay on U251 CNS, 98.1%; in the assay on PC-3 prostate it was 90.8%; with SK-MEL-5 melanoma, 100%; in the assay with UACC-62 melanoma, 98.4%. For the same compound, the growth in the assay on LOX IMVI melanoma was 94.9%; in the assay on SK-MEL-28 melanoma it was 104%.
Consider `CN1CCN(Cc2ccc(NC(=O)c3cncc(C#Cc4cnc5ccc(OCC(F)F)nn45)c3)cc2C(F)(F)F)CC1`, for which the growth with DU-145 prostate was -85.8% (active); in the assay with K-562 leukemia it was 0.0269% (active); in the assay with MALME-3M melanoma, -86.2% (active); in the assay on MDA-MB-231 breast it was -66.7% (active); in the assay on RXF 393 renal, -81% (active); in the assay on SF-268 CNS, -56.6% (active). Besides, the growth in the assay with SF-295 CNS was -76.6% (active); in the assay on SF-539 CNS, -90.6% (active); in the assay with UACC-257 melanoma it was -33.7% (active); in the assay with M14 melanoma, -89% (active); in the assay with HCT-15 colon, -57.4% (active); with HT29 colon, -66% (active). Moreover, the growth in the assay on SNB-75 CNS is -95.1% (active); with SNB-19 CNS, -31.7% (active); in the assay with U251 CNS, -72.7% (active); in the assay on PC-3 prostate it was -19.4% (active); in the assay on SK-MEL-5 melanoma, -95.7% (active); with UACC-62 melanoma, -46.8% (active). Besides, the growth is -91.2% (active) in the assay on LOX IMVI melanoma and -82.4% (active) in the assay on SK-MEL-28 melanoma.
`O=C1CSC(c2cn(-c3ccccc3)nc2-c2ccc(Cl)cc2)N1c1ccccc1` (stereo not given): the growth is 115% in the assay on DU-145 prostate; 109% with K-562 leukemia; 115% in the assay with MALME-3M melanoma; 107% in the assay on MDA-MB-231 breast; 126% with RXF 393 renal; 109% in the assay on SF-268 CNS. The growth in the assay on SF-295 CNS was 99.5%; with SF-539 CNS it was 99%; in the assay with UACC-257 melanoma it was 102%; in the assay on M14 melanoma it was 99.3%; in the assay with HCT-15 colon, 101%; in the assay with HT29 colon it was 106%. Further, the growth was 99.9% in the assay with SNB-75 CNS; 112% in the assay with SNB-19 CNS; 106% in the assay with U251 CNS; 99.7% in the assay with PC-3 prostate; 99.4% with SK-MEL-5 melanoma; 99% in the assay with UACC-62 melanoma. For the same compound, the growth in the assay with LOX IMVI melanoma is 100%; in the assay on SK-MEL-28 melanoma, 118%.
With `O=C(/C=C/c1cccc(F)c1)c1cccc(OCCCOc2cccc(C(=O)/C=C/c3cccc(F)c3)c2)c1`, the growth is 86.6% with DU-145 prostate; 21.7% with K-562 leukemia; 99.4% with MALME-3M melanoma; 81% in the assay on MDA-MB-231 breast; 70.1% in the assay on RXF 393 renal; 92.1% in the assay with SF-268 CNS. Further, the growth with SF-295 CNS is -19.8% (active); with SF-539 CNS it was 92.3%; in the assay on UACC-257 melanoma, 107%; with M14 melanoma, 92%; in the assay with HCT-15 colon, 9.37% (active); in the assay on HT29 colon it was 9.59% (active). Further, the growth with SNB-75 CNS was 112%; in the assay on SNB-19 CNS it was 65.1%; in the assay with U251 CNS it was 34.5%; in the assay on PC-3 prostate it was 36.9%; in the assay on SK-MEL-5 melanoma, 99.4%; in the assay with UACC-62 melanoma, 81.3%. In addition, the growth with LOX IMVI melanoma is -37.9% (active); in the assay on SK-MEL-28 melanoma, 106%.
`C#CCN(C)CCCOc1ccc(NC(=O)CCCCCCC(=O)NO)cc1Cl`: the growth in the assay on DU-145 prostate is 26.3%; in the assay on K-562 leukemia, 18.5%; with MALME-3M melanoma, 21.1%; in the assay with MDA-MB-231 breast it was 16.3%; in the assay with RXF 393 renal, -44.3% (active); in the assay on SF-268 CNS it was 39.3%. Moreover, the growth is 7.83% (active) in the assay with SF-295 CNS; 20.3% with SF-539 CNS; 25.6% in the assay with UACC-257 melanoma; 23% in the assay on M14 melanoma; 64.9% with HCT-15 colon; 10.5% in the assay on HT29 colon. Further, the growth was 26.3% in the assay with SNB-75 CNS; 30.3% in the assay on SNB-19 CNS; 8.98% (active) in the assay on U251 CNS; 26.5% in the assay on PC-3 prostate; -4.82% (active) in the assay on SK-MEL-5 melanoma; -28.9% (active) with UACC-62 melanoma. For the same compound, the growth in the assay with LOX IMVI melanoma was -61.4% (active); with SK-MEL-28 melanoma, 27.1%.
In the case of `CC(=O)OCCCCN1C=C/C(=C\C(=O)n2ccc3ccccc32)c2ccccc21`, the growth with DU-145 prostate was 109%; in the assay on K-562 leukemia, 90.6%; in the assay with MALME-3M melanoma, 106%; in the assay on MDA-MB-231 breast it was 86.6%; with RXF 393 renal, 115%; in the assay with SF-268 CNS, 103%. The growth is 103% with SF-295 CNS; 100% with SF-539 CNS; 112% in the assay with UACC-257 melanoma; 101% with M14 melanoma; 101% in the assay on HCT-15 colon; 113% in the assay with HT29 colon. Further, the growth is 100% with SNB-75 CNS; 103% with SNB-19 CNS; 102% in the assay on U251 CNS; 101% with PC-3 prostate; 100% in the assay on SK-MEL-5 melanoma; 89.4% in the assay with UACC-62 melanoma. Further, the growth is 99.9% in the assay on LOX IMVI melanoma and 111% in the assay on SK-MEL-28 melanoma.

(Values after PubChem BioAssay (NCI).)
